Assay outcomes (PubChem BioAssay)
Sampled rows, rich in hits. Any-hit rate of the full collection: about 7.5%.
SMN2 splice enh: enhancers of SMN2 splice variant expression. HEK293 SMN2-luciferase splicing reporter, luminescence, 30-36 h. Potency, µM (series often up to 46.1 µM), usual class: activators. 210,000 compounds, 2.8% hits. AID 1458; further: nearly all actives have a fitted effect of over 55% in size
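qHTS luciferase splicing reporter: luminescence rises when SMN2 exon 7 is included in transfected HEK293 cells. Compound exposure lasted 30-36 h at 37C, with 4.5 mM final sodium butyrate as control, followed by a ONE-Glo read.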
FLuc counter: firefly luciferase modulation, counter-screen for miR-21 project; AID 588342; 360,000 compounds, 6.9% hits; Potency, µM (doses to about 57.5 µM), actives largely listed as inhibitors; P08659; purified FLuc, Km substrates, luminescence inhibition; further: nearly all actives have a fitted effect of over 55% in size
Target sequence (P08659 whole entry, looked up): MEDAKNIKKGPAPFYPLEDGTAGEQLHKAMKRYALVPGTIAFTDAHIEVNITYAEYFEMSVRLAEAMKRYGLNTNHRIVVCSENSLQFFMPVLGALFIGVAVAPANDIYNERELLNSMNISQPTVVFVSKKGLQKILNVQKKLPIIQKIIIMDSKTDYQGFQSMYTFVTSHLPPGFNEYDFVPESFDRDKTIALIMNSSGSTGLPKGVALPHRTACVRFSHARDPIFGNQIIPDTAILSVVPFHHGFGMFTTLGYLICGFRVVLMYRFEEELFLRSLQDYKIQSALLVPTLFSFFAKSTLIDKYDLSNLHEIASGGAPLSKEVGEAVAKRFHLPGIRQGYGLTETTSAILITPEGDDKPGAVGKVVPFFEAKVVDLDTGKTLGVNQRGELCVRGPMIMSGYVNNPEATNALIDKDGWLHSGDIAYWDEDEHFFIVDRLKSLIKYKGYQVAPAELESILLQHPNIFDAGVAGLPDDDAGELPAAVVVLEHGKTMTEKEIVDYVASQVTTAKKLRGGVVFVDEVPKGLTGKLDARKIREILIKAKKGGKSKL
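Purified P. pyralis luciferase (10nM final) with 10uM D-luciferin and 10uM ATP (Km levels) in 50mM Tris acetate pH 7.5, 10mM Mg acetate, 0.01% Tween-20, 0.05% BSA; qHTS 6-point titration, ~60 µM downward; luminescence read.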
Rab9 prom act: Rab9 promoter activation; Huh7 Rab9 promoter-luciferase reporter, luminescence, 24 h; AID 485297; 320,000 compounds, 2.8% hits; Potency, µM (doses to about 9.22 µM), hits mostly activators; further: nearly all actives have a fitted effect of over 60% in size
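Huh7 cells stably carrying Rab9 promoter–luciferase reporter, plated 1500 cells/well, compound added after 2 h and incubated 24 h at 37 °C; luciferase luminescence then read after 10 min with detection reagent.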
ELG1 genotoxic: induces genotoxicity in HEK293T cells with luciferase-tagged ELG1 | HEK293T ELG1-luciferase reporter, luminescence, 16 h | Potency, µM (doses to about 46 µM), hits mostly activators | 330,000 compounds, 1.3% hits; further: nearly all actives have a fitted effect of over 60% in size
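Screening used a luciferase reporter fused to human ELG1 in HEK293T cells. Luminescence was read on a CCD plate imager after 16 hr exposure and 30 min ONE-Glo incubation.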
Luc counter: counter-screen: inhibitors of Kinase-Glo firefly luciferase | Q27757 | Kinase-Glo luciferase, ATP luminescence, 8 min | Potency, µM (titrated, usually from 38.3 µM), usual class: inhibitors | 200,000 compounds, 0.28% hits | AID 1379; further: nearly all actives have a fitted effect of over 60% in size
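Recombinant Kinase-Glo luciferase, 10 uM ATP (linear range), luciferin; imidazole pH 7.2 / KCl / MgCl2 / Tween / BSA buffer; 8 min RT; luminescence.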
NPC1 prom act: activators of NPC1 promoter; Huh7 NPC1 promoter luciferase reporter, 24 h; Potency, µM (doses to about 9.22 µM), actives largely listed as activators; 320,000 compounds, 2.4% hits; AID 485313; further: nearly all actives have a fitted effect of over 60% in size
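In 1536-well qHTS, Huh7 cells harboring an NPC1 promoter–luciferase construct received compound for 24 h; activation was quantified by luminescence following luciferase reagent addition.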
A number is an active result; . = inactive; ? = inconclusive; / = no result given; [ ] = remark or other dose. The call rests on the fitted dose curve; in most records, active means well fitted curve in the direction sought with a large enough effect; inconclusive means small, poorly fitted or top-dose-only effect, or another doubt; inactive means no such curve, though single readings can be large; an effect the other way counts as inactive or inconclusive.

SMILES	SMN2 splice enh	FLuc counter	Rab9 prom act	ELG1 genotoxic	Luc counter	NPC1 prom act
COc1ccccc1NC(=O)NC1CCCCCCC1	/	13µM	.	.	/	.
COc1ccc(NC(=O)c2ccc(-c3ccccc3Cl)o2)cc1	18µM	9.5µM	?	?	.	?
CC(Sc1nnc(-c2ccco2)n1C)C(=O)N1C(C)CCCC1C (stereo unspecified)	/	.	.	.	/	.
CC(C)(C)CC(=O)Nc1nnc(SCC(=O)Nc2ccccc2F)s1	.	.	.	.	.	.
COc1ccc(CNS(=O)(=O)c2ccc(F)c(C(=O)Nc3c(C)cc(C)cc3C)c2)cc1	/	.	/	/	/	/
COc1ccc(NC2=CC(=O)N(C)C2=O)cc1	11µM	?	?	?	.	?
COc1cccc(C(=O)O/N=C(\N)c2ccncc2)c1OC	.	?	.	?	.	.
Cc1ccc(OCc2cc(C(=O)N(C)CC3CCOCC3)no2)cc1C	/	12µM	3.2µM	?	/	2.8µM
CN(C)c1ccc(N=Nc2cccc(F)c2)cc1	/	0.24µM	3.5µM	0.65µM	/	2µM
CCOc1ccc(/C=C2/C(=O)N(c3ccc(OC)cc3)C(=S)N2CC(=O)OC)cc1OCC	12.6µM	6.01µM	?	?	.	?
Cc1ccc(SCC(=O)Nc2ccc3oc(-c4cccc(Cl)c4)nc3c2)cc1	/	.	/	/	/	/
Cc1cc(NC(=O)c2ccc(Cl)cc2)no1	11.2µM	7.57µM	3.16µM	8.2µM	.	?
COc1ccc(-c2noc(-c3cccs3)n2)cc1OC	/	2.4µM	1.6µM	?	/	1.3µM
O=C(c1cc2ccccc2oc1=O)N1CCOCC1	/	12µM	?	?	/	?
Cc1cc(-n2c(C)cc(C(=O)COc3ccc4ccc(=O)oc4c3)c2C)no1	.	16.9µM	.	.	.	.
Cc1ccc2oc(C(=O)Nc3c(C(=O)c4ccc(C)c(F)c4)oc4ccccc34)cc(=O)c2c1	.	.	/	/	/	/
Cc1nn(-c2ccccc2)c(Cl)c1/C=C1\C(=O)N(C)C(=S)N1C	.	.	.	.	.	.
CCOCCn1c(COc2ccc(C)cc2)nc2ccccc21	?	?	?	.	.	.
Cc1ccc2c(CC(=O)Nc3ccc(F)c(S(=O)(=O)N4CCOCC4)c3)coc2c1	/	?	.	.	/	.
CCCCN=C1NN=C(c2ccc3c(c2)OCCO3)CS1	/	3µM	0.89µM	1.8µM	.	1.3µM
COc1ccc(CC(C)Nc2cccc(SC)c2)cc1 (stereo unspecified)	/	.	.	.	/	.
CCC(C)C(NC(=O)c1ccc(Cl)cc1)C(=O)O (stereo unspecified)	/	.[2.3 µM]	.	.	.	.
O=C(Nc1ccccc1)Nc1sccc1-c1nc2ccccc2s1	/	15.1µM	.	.	/	.
Cc1cccc(NS(=O)(=O)c2cc(C(=O)N3CCCCCC3)ccc2C)c1	/	.	.	.	/	.
CCCCn1c(N)c(N(CC(C)C)C(=O)CN(C)Cc2cccc(OC)c2)c(=O)[nH]c1=O	.	.	.	.	.	.
SMILES	SMN2 splice enh	FLuc counter	Rab9 prom act	ELG1 genotoxic	Luc counter	NPC1 prom act
COc1ccc(OC)c2nc(-c3ccc4c(c3)OCO4)ccc12	/	1.9µM	1.4µM	4.6µM	/	1.4µM
O=C(O)CCSC1CC(=O)N(c2ccccc2)C1=O (stereo unspecified)	/	.	.	.	/	.
CC(=O)Nc1cccc(/C(C)=N/NC(=O)c2ccc3c(c2)OCO3)c1	11µM	6µM	?	?	.	.
COC(=O)CC1Oc2ccc(C)cc2-n2cc(-c3ccc(F)cc3)nc21 (stereo unspecified)	.	.	/	/	/	/
CCOC(=O)N1CCN(c2ccc(S(=O)(=O)N(Cc3ccccc3)Cc3ccccc3)cn2)CC1	.	.	.	11.6µM	.	.
CN=CC1=C(O)c2ccccc2C1=O	.	.	.	.	.	.
Cc1ccc(S(=O)(=O)Nc2cccc(-c3ccc(N4CCCCCC4)nn3)c2)c(C)c1	/	11µM	?	?	/	?
COc1ccccc1OCC(=O)NCC1CCCN(Cc2cnn(C(C)C)c2)C1 (stereo unspecified)	/	.	.	.	/	.
O=C(Nc1ccc2c(c1)Cc1ccccc1-2)c1ccco1	11µM	2.1µM	0.4µM	3.3µM	.	0.79µM
COc1cc(N/N=C/c2ccccc2O)ncn1	?	15.1µM	?	23.1µM	.	?
CCN(CC)S(=O)(=O)c1cc(NC(=O)CNc2c(C)n(C)n(-c3ccccc3)c2=O)ccc1C	.	.	.	.	.	.
C=CCn1c(C)cc(C(=O)CSc2ccc(NC(C)=O)cc2)c1C	.	16.9µM	0.316µM	?	.	0.501µM
CCOC(=O)c1sc(NC(=O)c2ccccc2)cc1C	11µM	1.1µM	0.71µM	1.3µM	.	1.6µM
Cc1ccccc1C(=O)O/N=C(\N)c1ccncc1	/	4.3µM	3.2µM	?	.	?
COc1ccc(N=C2NN=C(c3ccc4c(c3)OCCO4)CS2)cc1	.	?	.	.	.	.
C=C(C)CSc1nnc2n(N)c(=O)c3ccccc3n12	.	16.9µM	?	?	.	.
CCSc1nc2n(n1)C(c1ccc(C(=O)O)cc1)C(C(=O)Nc1ccccc1C)=C(C)N2 (stereo unspecified)	/	.	/	/	/	/
OC[C@H](CCc1c[nH]c2ccccc12)c1c[nH]c2ccccc12	.[9.22 µM]	/	/	/	.[7.66 µM]	/
O=C(NCCCN1CCCC1=O)c1cc(-c2ccc3c(c2)OCO3)nc2ccccc12	.	24µM	.	.	.	.
O=c1c2ccccc2nc2n1CCc1c-2[nH]c2ccccc12	7.94µM	0.953µM	2.91µM	3.26µM	.	2.91µM
Cc1cccc(NC(=S)NNC(=O)c2sccc2C)c1	.	15µM	?	?	.	.
Cc1ccc(S(=O)(=O)N2CCN(C(=O)CN3C(=O)CNC3=O)CC2)cc1	/	.	.	.	/	.
O=C(Cc1cccc(C(F)(F)F)c1)NCC(=O)Nc1cc(Cl)ccc1Cl	/	.	.	.	/	.
Cc1cc(C)cc(C(=O)Nc2ccc(N3CCN(S(C)(=O)=O)CC3)cc2)c1	/	.	.	.	.	.
Cc1ccc(N/C=C2\CCCCC2=O)nc1	.	21µM	?	?	.	.
SMILES	SMN2 splice enh	FLuc counter	Rab9 prom act	ELG1 genotoxic	Luc counter	NPC1 prom act
O=C(CCC(=O)c1cccs1)c1cccs1	/	4.78µM	0.631µM	16.4µM	.	1.26µM
CC(=O)Oc1c(Cl)c(N2CCOCC2)c(OC(C)=O)c2ccccc12	.	.	.	.	.	.
Cc1cc(C)n(-c2ccc(C(=O)Nc3sccc3C(N)=O)cc2)n1	13µM	6.7µM	?	?	.	?
CCCc1nc2oc3ccccc3c(=O)c2c(=O)n1-c1ccccc1	/	.	.	?	/	.
Nc1[nH]n2c(=O)cc(-c3ccccc3)nc2c1N=Nc1ccc(S(N)(=O)=O)cc1	/	9.5µM	.	.	.	.
C#CCOCCOCCOCCNc1nc(N2CCN(C(=O)[C@H](CCC(=O)O)n3cc([C@@H](N)[C@H](C)CC)nn3)CC2)nc(N2CCN(C(=O)[C@H](CCCCN)n3cc([C@@H](N)CC(N)=O)nn3)CC2)n1	/	/	/	.	/	/
COc1ccc(/C=C2\CCC/C(=C\C=N\N(C)C)C2=O)cc1	.	10.7µM	.	.	.	.
CCN(CC)S(=O)(=O)c1cccc(NC(=O)c2cc3ccccc3o2)c1	.	12µM	.	.	.	.
CC(C(=O)N1CCN(C(=O)c2ccco2)CC1)n1sc2ccccc2c1=O (stereo unspecified)	/	.	.	.	/	.
